Assay results as given in PubChem BioAssay (NCI).
This is part of a sample that, as a whole, favours compounds with a hit. Of some 79,000 tested, about 15% had one in any assay. Unmarked numbers belong to inactive results. Active and inactive are the calls of the source. Rule as the data show it: active = growth inhibition above about 70%; inactive = the rest.

Experiments:
[1] = NCI Yeast Anticancer Drug Screen. Data for the rad50 strain (AID 155);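 also: 0% = growth of vehicle-only cultures of the same strain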; settings: S. cerevisiae rad50 strain growth inhibition, active compounds read high
How it was run: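 Compounds were tested on a yeast strain with an engineered DNA damage repair alteration; the reported value is growth inhibition normalised to vehicle treatment.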

[2] = NCI Yeast Anticancer Drug Screen. Data for the mec2-1 strain (AID 157); settings: S. cerevisiae mec2-1 strain, active compounds read high
How it was run: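 Strain: mec2-1 (DNA repair/cell cycle alteration). Compound exposure, then growth measured; inhibition expressed relative to vehicle.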

[3] = NCI Yeast Anticancer Drug Screen. Data for the sgs1 mgt1 strain (AID 161);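 also: 0% = growth of cultures given vehicle only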; settings: S. cerevisiae sgs1 mgt1 strain, active compounds read high
How it was run: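 Mutant yeast exposed to compound; growth scored against vehicle-only wells.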

[4] = NCI Yeast Anticancer Drug Screen. Data for the cln2 rad14 strain (AID 165);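 also: 0% = growth equal to vehicle treated cultures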; settings: S. cerevisiae cln2 rad14 strain, active compounds read high
How it was run: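 Compounds are applied to the cln2 rad14 yeast strain, and growth is then compared with that of vehicle-treated cultures to give inhibition.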

[5] = NCI Yeast Anticancer Drug Screen. Data for the bub3 strain (AID 167); settings: S. cerevisiae bub3 mutant strain, active compounds read high
How it was run: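 Growth of a checkpoint-deficient yeast mutant is measured after compound exposure. Values represent inhibition relative to vehicle.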

[6] = NCI Yeast Anticancer Drug Screen. Data for the mlh1 rad18 strain (AID 175); settings: S. cerevisiae mlh1 rad18 strain growth inhibition, active compounds read high
How it was run: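 Read-out is yeast growth inhibition, calculated against vehicle-only controls. The compound was applied to a strain engineered with DNA damage repair alterations.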

[7] = at 5.0 µM (retest, dose inferred, filed as 0.5)
[8] = at 50.0 µM (retest, dose inferred, filed as 5.0)

SMILES	growth inhibition [1, 7]	growth inhibition [1, 8]	growth inhibition ([1]; at 50.0 µM)	growth inhibition [2, 7]	growth inhibition [2, 8]	growth inhibition ([2]; at 50.0 µM)	growth inhibition [3, 7]	growth inhibition [3, 8]	growth inhibition ([3]; at 50.0 µM)	growth inhibition [4, 7]	growth inhibition [4, 8]	growth inhibition ([4]; at 50.0 µM)	growth inhibition [5, 7]	growth inhibition [5, 8]	growth inhibition ([5]; at 50.0 µM)	growth inhibition [6, 7]	growth inhibition [6, 8]	growth inhibition ([6]; at 50.0 µM)
CCC(C)(C)c1ccc(OCCO)c([N+](=O)[O-])c1	10%	70% (active)	77.3% (active)	8%	71% (active)	0.1%	15%	92% (active)	74% (active)	13%	64%	25.9%	19%	88% (active)	72.4% (active)	29%	90% (active)	56.9%
COc1ccc(CN2CCCN(Cc3ccc(OC)cc3OC)C2c2cccc([N+](=O)[O-])c2O)c(OC)c1	16%	61%	70.8% (active)	11%	29%	29.8%	8%	20%	77.5% (active)	5%	27%	54.1%	-5%	31%	7.65%	16%	70% (active)	51.4%
CCO[Si](CC)(OCC)OCC	-3%	2%	27.1%	-6%	-3%	4.4%	4%	3%	-12.2%	0%	3%	81.1% (active)	-3%	6%	-6%	-2%	3%	31.8%
O=C1C=CC(=O)N1c1ccccc1[N+](=O)[O-]	98% (active)	99% (active)	99.5% (active)	99% (active)	100% (active)	99.5% (active)	98% (active)	99% (active)	99.4% (active)	90% (active)	99% (active)	99.6% (active)	97% (active)	100% (active)	99.5% (active)	98% (active)	100% (active)	99.5% (active)
Cc1ccnc(NS(=O)(=O)c2ccc(N=Cc3c4ccccc4nc4cc(Cl)ccc34)cc2)n1	58%	15%	99.4% (active)	32%	38%	99.2% (active)	41%	23%	99.4% (active)	16%	1%	99% (active)	40%	-2%	58.1%	24%	11%	99.3% (active)
Nc1cc(Cl)ccc1C(=O)O	34%	78% (active)	81.2% (active)	7%	32%	91.7% (active)	14%	39%	49.8%	-2%	30%	42.7%	3%	50%	96.4% (active)	21%	59%	50.2%
CNC(=O)N(C)/N=C/c1ccc([N+](=O)[O-])o1	15%	67%	84.5% (active)	4%	40%	50.5%	14%	78% (active)	93.5% (active)	0%	36%	54.6%	17%	55%	45.5%	24%	76% (active)	91.8% (active)
O=C(O)c1ccc(C(O)(c2ccccc2)c2ccccc2)cc1	-9%	65%	63.4%	11%	95% (active)	86% (active)	-9%	90% (active)	98% (active)	-1%	90% (active)	82.3% (active)	-3%	97% (active)	77.7% (active)	3%	93% (active)	96.4% (active)
C#CCOC(=O)Nc1nc2ccc(SC#N)cc2s1	9%	90% (active)	97.8% (active)	-5%	87% (active)	96.8% (active)	3%	98% (active)	97.7% (active)	0%	92% (active)	96.4% (active)	14%	90% (active)	97.6% (active)	4%	96% (active)	97.2% (active)
CCCCCCCCCCCC(=O)N(CCCCCCCCC)CC(O)C(O)C(OC1OC(CO)C(O)C(O)C1O)C(O)CO (stereo not given)	0%	97% (active)	82.5% (active)	-2%	95% (active)	85% (active)	-36%	96% (active)	85.7% (active)	-17%	91% (active)	66.5%	6%	96% (active)	86.3% (active)	1%	97% (active)	62%
